{
  "source": "PubChem BioAssay AID1416",
  "about": "(The Scripps Research Institute Molecular Screening Center, 2008)",
  "note": "The campaign covered roughly 220,000 compounds. About 370 (0.17%) were called active.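 The calls were made as follows: active = inhibition above the mean inhibition of all tested compounds plus 3 SD, set separately per screening campaign (cut at about 2.9% in these data); inactive = the rest.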 Only a selection was taken, and actives are over-represented in it overall.",
  "data": [
    {"target": "Eukaryotic translation initiation factor 2-alpha kinase 3 (Homo sapiens) (UniProt Q9NZJ5)", "sequence (Q9NZJ5 whole entry, looked up, the tested form may be a part)": "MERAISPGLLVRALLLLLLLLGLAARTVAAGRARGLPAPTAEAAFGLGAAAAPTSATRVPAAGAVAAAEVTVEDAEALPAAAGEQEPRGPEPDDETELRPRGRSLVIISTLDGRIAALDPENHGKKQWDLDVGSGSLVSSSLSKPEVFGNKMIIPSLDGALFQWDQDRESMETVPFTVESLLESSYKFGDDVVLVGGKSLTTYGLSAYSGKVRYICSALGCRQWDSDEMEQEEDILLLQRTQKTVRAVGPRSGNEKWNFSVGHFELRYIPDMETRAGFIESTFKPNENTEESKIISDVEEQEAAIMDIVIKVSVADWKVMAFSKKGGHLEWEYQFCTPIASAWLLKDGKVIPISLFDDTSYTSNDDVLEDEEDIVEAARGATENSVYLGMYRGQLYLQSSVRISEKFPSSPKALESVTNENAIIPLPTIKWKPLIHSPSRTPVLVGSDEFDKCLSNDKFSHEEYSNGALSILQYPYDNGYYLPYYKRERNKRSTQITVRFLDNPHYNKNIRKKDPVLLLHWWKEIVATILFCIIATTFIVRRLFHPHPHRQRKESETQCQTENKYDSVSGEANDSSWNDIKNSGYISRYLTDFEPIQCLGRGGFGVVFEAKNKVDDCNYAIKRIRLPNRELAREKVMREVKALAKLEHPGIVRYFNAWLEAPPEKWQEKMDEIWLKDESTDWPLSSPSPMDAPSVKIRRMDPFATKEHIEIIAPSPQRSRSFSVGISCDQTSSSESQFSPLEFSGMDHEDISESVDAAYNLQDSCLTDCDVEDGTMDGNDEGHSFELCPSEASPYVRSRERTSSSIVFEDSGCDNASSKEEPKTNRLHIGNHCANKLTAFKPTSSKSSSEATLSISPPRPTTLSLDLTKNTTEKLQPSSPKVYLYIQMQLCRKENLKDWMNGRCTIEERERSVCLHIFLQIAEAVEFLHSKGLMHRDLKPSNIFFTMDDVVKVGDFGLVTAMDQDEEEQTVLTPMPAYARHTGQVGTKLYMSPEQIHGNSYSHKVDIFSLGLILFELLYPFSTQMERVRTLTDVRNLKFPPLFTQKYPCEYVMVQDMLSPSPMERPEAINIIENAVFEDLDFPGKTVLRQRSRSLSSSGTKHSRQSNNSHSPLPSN", "test": "SEAP translation reporter rise after PERK-DD activation – CHO PERK-DD cells, SEAP luminescence, HTS, PERK inhibitor project, primary screen (AID 1416);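 also: PERK kinase domain activated by AP20187 dimerizer at 100 nM; 0% = DMSO with dimerizer and 100% = rapamycin at 8.4 µM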", "settings": "CHO PERK-DD fusion, at 5.6 µM, active compounds read high", "values": [
      {"smiles": "CC(C)N1CCC(=NNc2ccc([N+](=O)[O-])cc2S(=O)(=O)N2CCOCC2)CC1", "inhibition": "1% (inactive)"},
      {"smiles": "O=C(CC1Nc2ccccc2NC1=O)Nc1ccccc1NC(=O)CC1Nc2ccccc2NC1=O", "note": "(configuration not stated)", "inhibition": "0.97% (inactive)"},
      {"smiles": "O=C(Cn1cnc2ccccc21)N/N=C/c1ccco1", "inhibition": "-0.07% (inactive)"},
      {"smiles": "O=[N+]([O-])c1ccccc1NCc1ccccc1Cl", "inhibition": "0.13% (inactive)"},
      {"smiles": "O=S(=O)(c1ccc(NC(=S)NN=C(C2CC2)C2CC2)cc1)N1CCOCC1", "inhibition": "1.01% (inactive)"},
      {"smiles": "O=C(c1ccco1)N1CCN(C(=O)C2CCCN(S(=O)(=O)c3cccc4nsnc34)C2)CC1", "note": "(configuration not stated)", "inhibition": "0.2% (inactive)"},
      {"smiles": "Cc1ccccc1-n1nc(C)c2cc(C(=O)NC3CC3)sc21", "inhibition": "-1.39% (inactive)"},
      {"smiles": "COc1cccc(-c2ccc(C#N)c(SCC(=O)NCCc3ccc(Cl)cc3)n2)c1", "inhibition": "1.75% (inactive)"},
      {"smiles": "O=C(Nc1ccccc1)OCc1cc(-c2ccc(Cl)cc2)on1", "inhibition": "3.15% (active)"},
      {"smiles": "COc1cccc(Nc2nnc(SCC(=O)N3CC(=O)Nc4ccccc43)s2)c1", "inhibition": "0.32% (inactive)"},
      {"smiles": "O=C(NC(=O)c1cc(OCC(F)(F)F)ccc1OCC(F)(F)F)Nc1ccccc1", "inhibition": "0.87% (inactive)"},
      {"smiles": "COc1cc(C(=O)N2CCN(C/C=C/c3ccccc3)CC2)cc(OC)c1C", "inhibition": "-0.57% (inactive)"},
      {"smiles": "CCOC(=O)Cc1cc(=O)[nH]c(=O)[nH]1", "inhibition": "1.51% (inactive)"},
      {"smiles": "Cc1nnc(SCC(=O)Nn2cnnc2)s1", "inhibition": "0.16% (inactive)"},
      {"smiles": "Cc1nnc(SCC(=O)NC2CCCC2)s1", "inhibition": "3.36% (active)"},
      {"smiles": "CCn1cc(CN2CCCC(CNS(=O)(=O)Cc3ccccc3)C2)cn1", "note": "(configuration not stated)", "inhibition": "1.56% (inactive)"},
      {"smiles": "C=CCSC(CC)(CC)C(N)=O", "inhibition": "2.98% (active)"},
      {"smiles": "Cc1ccc(NNC(=O)C2CCC2)cc1C", "inhibition": "0.43% (inactive)"},
      {"smiles": "Cc1ccc(C)c(NC(=S)NNC(=S)Nc2ccc(C(C)C)cc2)c1", "inhibition": "0.16% (inactive)"},
      {"smiles": "Cc1ccc(C(C)(C)C)c(OCCCCN2CCCC2)c1", "inhibition": "-1.02% (inactive)"},
      {"smiles": "CCSc1ccccc1C(=O)NCc1ccc(OC)cc1", "inhibition": "0.41% (inactive)"},
      {"smiles": "N#CC1=C(N)N(c2ccc(F)cc2)C(=O)C1", "inhibition": "0.76% (inactive)"},
      {"smiles": "CCc1cc(CNC(=O)CC2C(=O)NCCN2CC2CCCCC2)on1", "note": "(configuration not stated)", "inhibition": "-0.53% (inactive)"},
      {"smiles": "CC(=O)c1ccc2c(c1)OCCOCCOc1ccc(C(C)=O)cc1OCCOCCO2", "inhibition": "-1% (inactive)"},
      {"smiles": "CCC(C)OC(=O)C(C)Oc1ccc(-c2ccccc2)cc1", "note": "(configuration not stated)", "inhibition": "-0.27% (inactive)"},
      {"smiles": "O=C(O)/C=C\\C(=O)Nc1ccc(OCc2ccccc2)cc1", "inhibition": "1.09% (inactive)"},
      {"smiles": "CCOCCCNC(=O)C(=O)NCCCOCC", "inhibition": "0.9% (inactive)"},
      {"smiles": "O=C1C(Cc2ccc(O)cc2)NC(=S)N1Cc1ccccc1", "note": "(configuration not stated)", "inhibition": "3.13% (active)"},
      {"smiles": "COc1ccc(C(F)(F)F)cc1N/C=C\\c1nnnn1-c1ccc(C)cc1", "inhibition": "1.24% (inactive)"},
      {"smiles": "CN(C)S(=O)(=O)N1CCN(c2ccc([N+](=O)[O-])cc2)CC1", "inhibition": "0.53% (inactive)"},
      {"smiles": "Cc1cccc(C(=O)Nc2ccc(C(=O)/C=C/c3cccs3)cc2)c1", "inhibition": "-1.44% (inactive)"},
      {"smiles": "CN(c1ccc(OCC(=O)NC2=NCCS2)cc1)S(=O)(=O)c1ccc(F)cc1", "inhibition": "1.79% (inactive)"},
      {"smiles": "O=C(NNc1cc(Cl)cc(Cl)c1)c1c(F)cccc1Cl", "inhibition": "0.97% (inactive)"},
      {"smiles": "O=C(O)CC1(CC(=O)Nc2cccc(C(F)(F)F)c2)CCCC1", "inhibition": "1.02% (inactive)"},
      {"smiles": "O=C(O)COc1nsnc1N1CCOCC1", "inhibition": "2.98% (active)"},
      {"smiles": "CC(C)C[C@H](NC(=O)NCCc1ccc(Cl)cc1)C(=O)O", "inhibition": "3.16% (active)"},
      {"smiles": "COC(=O)C1=C(C)NC(=O)CC1c1ccccc1OC", "note": "(configuration not stated)", "inhibition": "0.25% (inactive)"},
      {"smiles": "Cc1ccccc1C1=N/C(=C/c2cccnc2)C(=O)O1", "inhibition": "0.44% (inactive)"},
      {"smiles": "c1ccc(COc2nsnc2N2CCOCC2)cc1", "inhibition": "1.4% (inactive)"},
      {"smiles": "COc1ccc(NC(=S)Nc2ccc(S(N)(=O)=O)cc2)c(C)c1", "inhibition": "1.02% (inactive)"},
      {"smiles": "O=C(O)CCCC(=O)Nc1ccccc1-n1ccnc1", "inhibition": "3.15% (active)"},
      {"smiles": "O=C(CN1CCc2ccccc21)NC(c1ccccc1)c1ccccc1", "inhibition": "-0.59% (inactive)"},
      {"smiles": "C=CCSc1nc2ccccc2[nH]1", "inhibition": "-0.36% (inactive)"},
      {"smiles": "CCOC(=O)Cn1c(SC)nc2sc3c(c2c1=O)CC(C)(C)OC3", "inhibition": "0.18% (inactive)"},
      {"smiles": "COc1ccc(CN2CCCC(CNC(=O)c3ccc(F)cc3)C2)cc1OC", "note": "(configuration not stated)", "inhibition": "0.78% (inactive)"},
      {"smiles": "COc1ccc2[nH]c(=O)c(CNc3ccc(C)c(C)c3)cc2c1", "inhibition": "0.88% (inactive)"},
      {"smiles": "Cc1ccc(S(=O)(=O)Cc2cc(-c3ccc(Cl)cc3)no2)cc1", "inhibition": "0.87% (inactive)"},
      {"smiles": "COc1cc(/C=N/NC(=O)Nc2ccccc2)ccc1OCCOc1ccccc1C", "inhibition": "0.13% (inactive)"},
      {"smiles": "Cc1cccc(C)c1NC(=O)Nc1ccccc1-n1ccnc1", "inhibition": "1.72% (inactive)"},
      {"smiles": "Cn1nccc1NS(=O)(=O)c1ccc(F)cc1", "inhibition": "0.14% (inactive)"},
      {"smiles": "CCCCC(CC(C)O)c1n[nH]c(=S)n1-c1ccccc1", "note": "(configuration not stated)", "inhibition": "0.58% (inactive)"},
      {"smiles": "CC1CC(=S)Nc2ccccc2N1Cc1ccccc1", "note": "(configuration not stated)", "inhibition": "0.04% (inactive)"},
      {"smiles": "Cc1cnc(NC(=O)CSc2nnc(C)s2)s1", "inhibition": "1.08% (inactive)"},
      {"smiles": "CCN(CC)CCOC(=O)c1ccc(NC(=O)CNC(=O)c2ccccc2)cc1", "inhibition": "2.02% (inactive)"},
      {"smiles": "O=C(NC(=O)N1CCOCC1)c1ccccc1", "inhibition": "0.27% (inactive)"},
      {"smiles": "Cc1nc(CN2CCN(C(=O)CCc3nnc(Cc4c[nH]c5ccccc45)o3)CC2)cs1", "inhibition": "0.14% (inactive)"},
      {"smiles": "Cc1ccc2cc(/C=N/NC(=O)[C@@H]3CCCN3)c(Cl)nc2c1", "inhibition": "-0.87% (inactive)"},
      {"smiles": "O=C(CN1CCN(S(=O)(=O)c2ccc3ccccc3c2)CC1)NC(=O)NC1CCCCC1", "inhibition": "-1.71% (inactive)"},
      {"smiles": "Cc1ccc(SCCC(=O)Nc2cc(C)on2)cc1", "inhibition": "1.3% (inactive)"},
      {"smiles": "O=C(Nc1ccc2cn[nH]c2c1)c1ccc(S(=O)(=O)N2CCOCC2)cc1", "inhibition": "1.2% (inactive)"},
      {"smiles": "CC1=NN(C(C)C)C(=O)C1", "inhibition": "0.1% (inactive)"},
      {"smiles": "O=C(Nc1cccc(F)c1)N1C2CCC1CC(O)(c1cccnc1)C2", "note": "(configuration not stated)", "inhibition": "0.63% (inactive)"},
      {"smiles": "O=C1C=CC(=O)N1c1ccc(N2CCCCC2)cc1", "inhibition": "3.21% (active)"},
      {"smiles": "CN(C)c1ccc(NC(=O)CSc2n[nH]c(-c3ccco3)n2)cc1", "inhibition": "-0.7% (inactive)"},
      {"smiles": "COc1ccccc1-n1c(-c2cc(-c3ccco3)[nH]n2)n[nH]c1=S", "inhibition": "1.16% (inactive)"},
      {"smiles": "Cc1ccc(OCc2n[nH]c(=S)n2-c2ccc(C)cc2)cc1", "inhibition": "0.51% (inactive)"},
      {"smiles": "COc1cc(/C=C/C(=O)OCC(=O)NC(=O)NCc2ccccc2)ccc1OCC#N", "inhibition": "0.97% (inactive)"}
    ]}
  ]
}
